S2 tox: cell viability loss in ATXN counter-screen; S2 cells (HEK-293 line with an ATXN2-luciferase reporter) viability, CellTiter-Fluor protease fluorescence, 24 h; Potency, µM (doses to about 56.7 µM), hits mostly cytotoxic; actives 0.49% (n = 400,000); AID 651635; note: nearly all actives have a fitted effect of over 40% in size
HepG2 tox: HepG2 cytotoxicity, counter-screen for TGF-b inhibitors; HepG2 CAGA-GFP viability, ATP luminescence, 18 h; Potency, µM (highest dose often 46.1 µM), for inactives: top-dose activity change, negative = cytotoxicity, actives largely listed as cytotoxic; actives 0.76% (n = 410,000)
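CellTiter-Glo luminescence gave cytotoxicity after 18 hours at 37 degrees C. The cells were HepG2 CAGA-GFP in 1% FBS DMEM, stimulated with 500 pg/mL TGF-beta after compound addition. %Activity was normalised to no-cell wells (complete cell-killing) and DMSO (no toxicity), and curves were fitted and classified.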
ATXN2 expr inh: ATXN2 expression inhibition | HEK-293 ATXN2-luciferase reporter, luminescence, 24 h | Potency, µM (doses to about 57 µM), inactives show at the highest dose activity change, negative = inhibition, usual class: inhibitors | actives 0.72% (n = 360,000); note: % is set by controls: 0 for no effect and ±100 for the full control effect; nearly all actives have a fitted effect of over 55% in size
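ATXN2-luciferase reporter cells (luciferase flanked by upstream and downstream ATXN2 gene portions) were treated 24 h at 37 °C with compounds at up to 57 uM. SteadyGlo luminescence gave expression; GF-AFC fluorescence gave viability.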
HT1080NT lethal: kills 2HG-producing HT-1080-NT fibrosarcoma cells; HT-1080-NT fibrosarcoma viability, CellTiter-Glo ATP luminescence, 48 h; Potency, µM (top dose mostly 46.1 µM), inactives show at the highest dose activity, negative = less viability, most hits filed as cytotoxic; actives 1.6% (n = 360,000);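 note: NT is the 2HG producing partner of a matched IDH1 knockdown line; 0% = DMSO-treated cells and -100% = media-only wells without cells; nearly all actives have a fitted effect of over 55% in size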
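Luminescent CellTiter-Glo readout after 48 hours of compound exposure at 37 degrees C defined viability of HT-1080-NT cells. Activity was normalized to DMSO wells and cell-free media wells; concentration-response curves were fitted and assigned curve classes.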
HT1080 IDH1KD tx: toxicity to HT-1080 IDH1 knockdown cells (counter line). Potency, µM (top dose mostly 46.1 µM), without a hit: at the highest dose activity, negative = toxicity, most hits filed as cytotoxic. actives 2% (n = 360,000). HT-1080 IDH1 knockdown viability, ATP luminescence, 48 h. AID 686971;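 note: 0% = DMSO wells and -100% = cell-free medium wells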
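After a 2 h attachment period, IDH1KD HT-1080 cells took pin-transferred compound for 48 h at 37 °C; ATP-based luminescence after 10 min room-temperature reagent incubation reported viability.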
TGFb SMAD3 inh: blocks TGF-b signaling; actives 1.2% (n = 410,000); HepG2 CAGA-GFP TGF-b/SMAD3 reporter, GFP fluorescence, 18 h; TGF-beta stimulated, 500 pg/mL final; Potency, µM (titrated, usually from 46.1 µM), without a hit: at the top dose activity, negative = inhibition, hits mostly inhibitors; note: % is set by controls: 0 for no effect and ±100 for the full control effect; nearly all actives have a fitted effect of over 65% in size
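TGF-beta reporter screen: HEPG2 CAGA-GFP, 1% FBS, 500 pg/mL TGF-beta final, 18 h; per-cell GFP summed per well; curves fitted and categorized by class.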
* marks the source's active call; other numbers are inactive results; i = inactive; u = inconclusive; x = not tested or not shown. A selection: hits, their analogues and other compounds. The true share with any hit is near 3.9%. Calls come from the whole dose curve; as a rule, active = well fitted curve in the direction sought with a large enough effect; inconclusive = small, poorly fitted or top-dose-only effect, or another doubt; inactive = no such curve, though single readings can be large; an effect the other way counts as inactive or inconclusive. Potency is the fitted concentration of half-maximal effect.

SMILES	S2 tox	HepG2 tox	ATXN2 expr inh	HT1080NT lethal	HT1080 IDH1KD tx	TGFb SMAD3 inh
CC(C)(C)c1ccc(OCC(=O)NNC(=S)NC(=O)c2ccccc2[N+](=O)[O-])c(Br)c1	i	-6%	-17%	u	18µM*	0%
CN1CCN(CCCNC(=O)Cn2c(-c3cccs3)cc3ccccc32)CC1	i	4%	-8%	x	x	-12%
COCC(=O)Nc1cc(C(=O)NC2Cc3ccccc3C2)cc2nc(-c3cccnc3)n(C)c12	i	x	x	x	x	x
CC(C)(C)c1ccc(C(=O)NCCc2csc(-c3ccc(Cl)cc3)n2)cc1	i	-18%	-12%	x	x	13µM*
CCCC(=O)N1CCN(c2nc3ccc(F)cc3s2)CC1	x	-25%	x	x	x	-1%
CCOc1ccccc1NC(=O)c1cccc(NC(=O)c2ccco2)c1	u	-4%	-7%	u	2.3µM*	4%
CC(=O)Nc1ccc(C(=O)N2CCCCC2c2cc(C(=O)Nc3cccc4c3CCCC4)no2)cc1 (configuration not stated)	u	-30%	u	16µM*	5.8µM*	0%
CCCN(CCC)CCCNC(=O)c1cc2c(-c3ccc(OC)c(OC)c3)nn(C)c2s1	i	-38%	-19%	u	21µM*	-5%
CCCCN(CC)Cc1ccc(CNC(=O)Nc2ccc(OC)cc2OC)o1	i	-37%	-15%	-13%	1%	4%
COC(=O)C(C)NC(=O)N1CCN(c2nnc(C)c3c(C)n(-c4ccc(Cl)cc4)nc23)CC1 (configuration not stated)	i	3%	-9%	x	x	15%
O=C(N[C@@H]1c2ccccc2C2(CCN(Cc3c(O)ccc4ccccc34)CC2)[C@H]1O)c1ccccc1	i	x	x	x	x	x
CCc1nc2ccc(C(=O)Nc3ccc(OC)c(OC)c3)cn2c1N(C)CCC(C)C	x	20µM*	u	16%	17%	14µM*
COc1ccc(-n2c(CNC(=O)c3cccc4ccccc34)nnc2SC)cc1	i	x	x	x	x	x
CNC(=O)[C@]1(C(F)(F)F)C[C@H](CCC2CCCCC2)CCCO1	x	-22%	x	x	x	u
O=C(c1cnsn1)N1CCOc2ccc(C(O)C(c3ccccc3)c3ccccc3)cc2C1 (configuration not stated)	i	x	x	x	x	x
CC(C)(C)n1ncc2c(=O)n(Cc3ccc(Cl)cc3F)cnc21	x	-32%	x	x	x	u
COCCNC(=O)C(c1cccs1)N(Cc1cccs1)C(=O)Cn1nnc2ccccc21 (configuration not stated)	i	1%	6%	11%	5%	0%
Cc1ccccc1/C=N/Nc1ccnc2cc(Cl)ccc12	x	-103%	22µM*	u	u	10µM*
COc1ccccc1NC(=O)CSc1nc2c(oc3ccccc32)c(=O)n1-c1ccc(C)cc1	i	6%	0%	x	x	-19%
Cc1ccn(-c2ccc(-c3ncco3)cc2)c(=O)c1-c1ccc2nc(N)ncc2c1	x	x	-13%	x	x	x
COCCCCOc1cc2nc(N3CCCN(C)CC3)nc(NC3CCN(C)CC3)c2cc1OC	x	x	x	-15%	8%	x
COc1cc(C(=O)N/N=C/c2cn(Cc3ccccc3)c3ccccc23)ccc1O	i	-6%	-6%	-6%	-5%	-19%
O=C1c2ccccc2C(=O)c2[nH]c(=O)[nH]c21	x	1.4µM*	u	9.2µM*	6.5µM*	1µM*
Cc1nc([N+](=O)[O-])c(Br)n1CC(=O)c1ccc2ccccc2c1	32µM*	10µM*	u	16µM*	u	u
O=C(Nc1nnc(CC2=CCCCC2)s1)Nc1ccccc1F	i	-63%	13%	-8%	33µM*	-18%
SMILES	S2 tox	HepG2 tox	ATXN2 expr inh	HT1080NT lethal	HT1080 IDH1KD tx	TGFb SMAD3 inh
COc1ccc(C(=O)NNC(=S)NC(=O)c2ccco2)cc1	i	-16%	u	u	u	-2%
COc1ccccc1-n1cnc2cc(NC(=O)c3ccco3)ccc21	i	8%	53%	11µM*	u	u
CN(C)c1ccc(/C=C/c2ccnc3c(Cl)cccc23)cc1	x	-35%	x	x	x	49%
O[C@@H]1CN(CC2CCCCC2)[C@@H](c2ccc(Cl)cc2)C[C@H]1n1cc(C2CC2)nn1	20µM*	-28%	u	0%	-1%	3%
Cc1ccc(-n2nc(CO)c(C(=O)NC(C)CCCc3ccccc3)n2)cc1 (configuration not stated)	x	-36%	x	x	x	0%
S=C1NC[C@H](c2ccccc2)N1CCCCC1CCCCC1	u	11µM*	u	-3%	-3%	18µM*
CN1CCC(N(C)S(=O)(=O)c2ccc(NC(=O)COc3ccc(Br)cc3Cl)cc2)CC1	i	-83%	u	16µM*	18µM*	u
Cc1c(C(=O)Oc2cccc3cccnc23)oc2ccccc12	i	11µM*	-12%	23µM*	23µM*	u
Cc1cc(/C=C/c2ccnc3ccccc23)ccc1N(C)C	x	-44%	x	x	x	-27%
CC(=O)c1ccc(Nc2nc(C)cc(C)n2)cc1	i	-3%	27%	17%	20%	0%
CCC(=O)NC(c1ccc(Cl)cc1Cl)c1ccc2cccnc2c1O (configuration not stated)	i	-21%	5.6µM*	15µM*	u	u
COc1cc(-c2noc(C)c2C#CCO)cc(OC)c1OC	i	-17%	-2%	15%	2%	12%
COc1ccc(CNC(=O)Nc2nc(C(N)Cc3ccc(C(F)(F)F)cc3)cs2)cc1 (configuration not stated)	i	-94%	u	u	u	16µM*
COCCCNC(=O)c1sc2nc(C)c(C(=O)Nc3ccc(Cl)cc3)c(-c3ccc(Br)cc3)c2c1N	i	-23%	-16%	x	x	-22%
O=[N+]([O-])c1cc(C(F)(F)F)ccc1NCCc1c[nH]c2ccc(O)cc12	i	-88%	-3%	13µM*	13µM*	u

Compound activity (PubChem BioAssay)
